PubChem BioAssay AID2284388 (EPA ToxCast)
Inconclusive results are not listed. The source made the active and inactive calls. How the source made its calls: active means hit-call score of the fitted dose curve at least 0.9, where 1 is the maximum; inconclusive means response in the unintended direction; inactive means score below 0.9.

Each compound was assayed against human Retinoid X Receptor beta (RXRb) Agonism, RXRB (gene 6257) (UniProt P28702) (assay: ERF_TW_NR_COA_hRXRB: Eurofins (ERF) Nuclear Receptor (NR) Functional Coactivator Assay for human Retinoid X Receptor beta (RXRb) Agonism).
Experimental: ERF_TW_NR_COA_hRXRB is a biochemical, single-readout assay that uses extracted gene-proteins in a cell-free assay. Measurements were taken 0.5 hours after chemical dosing in a 96-well plate. See RXRbeta Human Retinoid X NHR Functional Agonist Coactivator Assay, Panlabs.ERF_TW_NR_COA_hRXRB is an assay component calculated from the ERF_TW_NR_COA_hRXRB assay. It is designed to measure FRET using a type of binding reporter as detected by fluorescence intensity of fluorobexarotene with fluorimetry technology.Data from the assay component ERF_TW_NR_COA_hRXRB was analyzed at the assay endpoint, ERF_TW_NR_COA_hRXRB, in the positive analysis fitting direction relative to DMSO as the negative control and baseline of activity. Using a type of binding reporter, gain-of-signal activity can be used to understand changes in binding as they relate to gene RXRB. To generalize the intended target to other relatable targets, this assay endpoint is annotated to the nuclear receptor intended target family, where the subfamily is non-steroidal.
Test compound and/or vehicle is incubated with the 2 nM retinoid X receptor beta (RXRbeta)-LBD and coactivator peptide for 30 minutes at RT. Determination of the amount of complex formed is read spectrofluorimetrically (excitation: 337 nm, emission: 520/490 nm). Test compound-induced increase fluorescence by 50 percent or more (>/=50%) relative to the 10 uM fluorobexarotene response indicates possible RXRbeta receptor agonist activity.

human Retinoid X Receptor beta (RXRb) Agonism, RXRB (gene 6257), sequence (P28702 whole entry, looked up): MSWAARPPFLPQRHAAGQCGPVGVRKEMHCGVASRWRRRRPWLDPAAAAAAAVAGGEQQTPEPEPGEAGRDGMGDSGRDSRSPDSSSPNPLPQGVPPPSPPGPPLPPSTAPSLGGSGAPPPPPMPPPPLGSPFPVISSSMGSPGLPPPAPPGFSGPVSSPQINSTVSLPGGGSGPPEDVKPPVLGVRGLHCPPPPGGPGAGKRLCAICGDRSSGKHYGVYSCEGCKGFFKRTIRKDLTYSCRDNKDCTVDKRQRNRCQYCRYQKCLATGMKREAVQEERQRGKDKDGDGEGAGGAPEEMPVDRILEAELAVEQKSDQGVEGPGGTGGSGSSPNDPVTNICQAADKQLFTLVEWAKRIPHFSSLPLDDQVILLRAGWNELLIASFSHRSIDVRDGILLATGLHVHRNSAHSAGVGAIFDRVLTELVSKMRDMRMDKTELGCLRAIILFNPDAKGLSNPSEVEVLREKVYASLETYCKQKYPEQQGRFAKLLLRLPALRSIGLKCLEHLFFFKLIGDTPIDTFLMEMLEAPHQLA

**Q.** For `ClC1=C(Cl)[C@]2(Cl)[C@@H]3[C@@H]4C[C@@H]([C@H]5O[C@@H]45)[C@@H]3[C@@]1(Cl)C2(Cl)Cl`, which outcome is on record?
**A.** The outcome was “inactive”.

**Q.** How did the outcome turn out when `CC1(C)CCC(C)(C)c2cc(C(=O)Nc3ccc(C(=O)O)cc3)ccc21` was run?
**A.** The outcome was “inactive”.

**Q.** How did the outcome turn out when `O=C(O)C(F)(F)C(F)(F)C(F)(F)C(F)(F)C(F)(F)C(F)(F)C(F)(F)C(F)(F)Cl` was run?
**A.** Its outcome is “inactive”.

**Q.** With `O=C(O)C(F)(F)OC(F)(F)C(F)(F)OC(F)(F)C(F)(F)OC(F)(F)C(F)(F)C(F)(F)C(F)(F)F` as the compound, how does the outcome read?
**A.** The outcome was “inactive”.

**Q.** With `Cc1ccc2cc3c(ccc4ccccc43)c3c2c1CC3` as the compound, how does the outcome read?
**A.** Its outcome is “inactive”.

**Q.** For `CC(=O)c1cc(C(C)(C)C)cc2c1CCC2(C)C`, which AC50 is on record?
**A.** The AC50 was 14.5 µM (active).

**Q.** How did the outcome turn out when `CCCc1c(OCCCOc2ccc(OCC(=O)O)cc2)ccc(C(C)=O)c1O` was run?
**A.** The outcome was “inactive”.

**Q.** Which outcome does the source give for `O=C(O)C(F)(F)C(F)(F)C(F)(F)OC(F)(C(F)(F)F)C(F)(F)F` here?
**A.** The outcome was “inactive”.

**Q.** With `OCCCC(F)(F)C(F)(F)C(F)(F)C(F)(F)C(F)(F)C(F)(F)C(F)(F)F` as the compound, how does the outcome read?
**A.** The outcome was “inactive”.

**Q.** `C/C(=C\c1ccc(C(=O)O)cc1)c1ccc2c(c1)C(C)(C)CCC2(C)C` was tested. Which outcome did it give?
**A.** Its outcome is “inactive”.

**Q.** `CN(c1nccc(=O)[nH]1)C1CCN(c2nc3ccccc3n2Cc2ccc(F)cc2)CC1` was tested. Which outcome did it give?
**A.** The outcome was “inactive”.

**Q.** Which outcome does the source give for `O=S(=O)(O)C(F)(F)C(F)(F)C(F)(F)C(F)(F)C(F)(F)C(F)(F)C(F)(F)C(F)(F)F` here?
**A.** The outcome was “inactive”.

**Q.** Which outcome does the source give for `ClC1=C(Cl)[C@]2(Cl)[C@@H]3[C@H]4C[C@H]([C@@H]5O[C@H]45)[C@@H]3[C@@]1(Cl)C2(Cl)Cl` here?
**A.** Its outcome is “inactive”.
